Data: PubChem BioAssay AID463173 (ICCB-Longwood Screening Facility, Harvard Medical School, 2010)
Out of some 52,000 compounds screened, about 4,300 (8.3%) were called active. This is one part of a sample in which actives are shown more often than they occur. Unmarked numbers belong to inactive results. Cut-off read from the data, not from the text of the source: active = survival mostly below about 52% (no sharp cut-off); inactive = mostly above about 56%.

system: DeltatarO mutant; assay: S. aureus survival, RN4220 and DeltatarO strains – OD600, teichoic acid synthesis inhibitors, primary screen (AID 463173); settings: S. aureus RN4220 wild type/DeltatarO growth, OD600, 18 h, hits give low values, screened at 18.75 µg/mL (by protocol)

| SMILES | survival |
| --- | --- |
| Cc1ccc(-c2nn3c(-c4ccc(C)cc4)nnc3c3ccccc23)cc1 | 20% (active) |
| CCc1ccccc1NC(=O)C1CCCN(S(=O)(=O)c2ccc3[nH]c(=O)ccc3c2)C1 (configuration not stated) | 88% |
| Cc1cccc(OCC(=O)N(Cc2cccs2)c2ccc(Cl)cc2)c1C | 61% |
| Cc1ccc(CNC(=O)C(C(C)C)N2Cc3ccccc3C2=O)cc1 (configuration not stated) | 73% |
| Cc1cc(N2CCN(c3cccc(C)c3C)CC2)n2nc(C)c(-c3ccc(Cl)cc3)c2n1 | 87% |
| Cc1ccc(CCNC(=O)c2ccc(CS(=O)(=O)Cc3ccc(Cl)cc3)o2)cc1 | 84% |
| O=C(Nc1cccc(-c2nc3ccccc3[nH]2)c1)c1ccccc1F | 29% (active) |
| COc1cc(NC(=O)Cn2nc(Cc3cccnc3)c3ccccc3c2=O)cc(OC)c1OC | 71% |
| CCOc1ccc(S(=O)(=O)NCC(c2ccc(N(C)C)cc2)N2CCc3ccccc32)cc1 (configuration not stated) | 49% |
| COc1cc2c(-c3ccccc3Cl)nc3c(c(C)nn3-c3ccccc3)c2cc1OC | 57% |
| Cc1ccc(S(=O)(=O)c2cnc(SCC(=O)Nc3cc(C)cc(C)c3)nc2N)cc1 | 102% |
| COc1ccc(N2CCN(Cc3nc4c(c(=O)[nH]c(=O)n4C)n3Cc3ccc(C)cc3)CC2)cc1 | 113% |
| COc1cc(/C=C/c2nc(C#N)c(NCCc3ccccc3)o2)cc(OC)c1OC | 49% |
| CCc1ccc(CNC(=O)c2ccc(-c3nc(CSc4ccc(C)cc4)c(C)o3)cc2)cc1 | 67% |
| O=C(NCc1ccc(F)cc1Cl)c1cc(=O)[nH]c2ccc(S(=O)(=O)N3CCCCC3)cc12 | 102% |
| On1c2c(c3c4nonc4ccc31)CCCC2 | 0% (active) |
| COc1cccc(C(=O)c2sc(Nc3ccc(F)c(Cl)c3)nc2N)c1 | 55% |
| COc1ccccc1N1CCN(c2nc(-c3ccc(C)cc3)nc3ccccc23)CC1 | 83% |
| Cc1cc2c(cc1S(=O)(=O)N(C)CC(=O)Nc1ccc(C#N)cc1)OCC(=O)N2 | 76% |
| Cc1ccc(Cl)cc1N1CCN(c2ncnc3onc(C)c23)CC1 | 52% (active) |
| Cc1ccc(OCC(=O)Nc2ccc(S(=O)(=O)Nc3cc(C)on3)cc2)c(Br)c1 | 56% |
| COC(=O)c1c(NC(=O)c2cc(=O)c3c(C)cc(C)cc3o2)sc2c1CCCC2 | 61% |

| SMILES | survival |
| --- | --- |
| COc1ccc2c(CNCc3ccc(Cl)cc3)c(C(=O)O)n(Cc3ccccc3C)c2c1 | 97% |
| COc1ccc(CN=C(N)N=C(N)N)cc1 | 95% |
| Cc1onc(-c2ccccc2Cl)c1C(=O)NC(C(=O)O)C(C)C (configuration not stated) | 86% |
| Cc1nn(-c2ccc(N3CCCC3)nn2)c(C)c1CCC(=O)Nc1ccc(F)c(Cl)c1 | 68% |
| CCOc1ccc(-c2noc(CSc3nnc(Cc4ccccc4)n3-c3cccc(C)c3)n2)cc1 | 66% |
| Cc1ccc(-c2cc(-c3coc4ccc(Cl)cc4c3=O)c3c(n2)-c2ccccc2OC3)cc1 | 77% |
| CC(=O)Nc1ccc(-c2nnc(SCC(=O)c3ccc([N+](=O)[O-])cc3)o2)cc1 | 66% |
| CC(C)(C)c1ccc(CN(Cc2ccco2)Cc2nnnn2C2CCCCC2)cc1 | 105% |
| Cn1ccc2cc(S(=O)(=O)N3CCC(C(=O)NCCc4ccccc4)CC3)ccc21 | 89% |
| COc1ccccc1N1CCN(C(=O)c2ccco2)CC1 | 104% |
| COc1ccc(OCC(=O)NC(Cc2c[nH]c3ccccc23)C(=O)O)cc1 (configuration not stated) | 60% |
| CCOc1ccc(C(=O)c2oc3ccccc3c2NC(=O)Cc2coc3cc(C)cc(C)c23)cc1 | 100% |
| CCCn1c(N)nc2c1c(=O)[nH]c(=O)n2C | 71% |
| COc1ccc(NC(=O)Cn2c(=O)n(-c3ccc(OC)cc3)c(=O)c3ccc(C(=O)NCc4ccc(C)cc4)cc32)cc1 | 77% |
| CC(NC(=O)Nc1cc(Cl)ccc1Cl)c1c(-n2cccc2)sc2c1CCCC2 (configuration not stated) | 72% |
| O=C(NC1CC(=O)N(c2ccc(F)cc2)C1)c1ccc2c(c1)OCO2 (configuration not stated) | 75% |
| CC(C)(C)n1cnc2cc(NCc3ccccc3Cl)ccc21 | 7% (active) |
| CCOc1ccc(NC(=O)N2CCC(CN3CCc4ccccc4C3)CC2)cc1 | -1% (active) |
| CCc1ccc(S(=O)(=O)Nc2cccc(-c3ccc(OC)nn3)c2)s1 | 76% |
| Cc1ccc(C)n1-c1nnc(N2CCC(C(=O)Nc3ccccc3Br)CC2)s1 | 91% |
| COc1ccc(C(=O)NCCn2cc(SCc3cccc(F)c3)c3ccccc32)cc1OC | 52% |
| CCN1CC=C2C(C1)C(c1ccc(Cl)s1)C(C#N)=C(N)C2(C#N)C#N (configuration not stated) | 105% |

| SMILES | survival |
| --- | --- |
| COc1ccc(S(=O)(=O)Nc2cc3c(C(=O)OC(C)C)c(C)oc3c3ccccc23)cc1 | 38% (active) |
| CCOc1ccccc1NC(=O)c1c(NC(=O)c2ccccc2)sc2c1CCCC2 | 58% |
| O=C(CSc1nc2ccccc2n1Cc1ccc(F)cc1)N1CCN(c2ccc(F)cc2)CC1 | 92% |
| Cc1cccc(CS(=O)(=O)c2ncc(Cl)c(C(=O)Nc3nnc(C(C)C)s3)n2)c1 | 28% (active) |
| CCOC(=O)c1cccc(NC(=O)COc2ccc3c(C)cc(=O)oc3c2)c1 | 70% |
| O=C(CN1C(=O)C2(SCC(=O)N2c2ccc(F)c(F)c2)c2ccccc21)Nc1ccccc1F (configuration not stated) | 94% |
| Fc1cccc(CSc2ccc(-c3cccs3)nn2)c1 | 94% |
| COc1ccc(OC)c(NC(=O)CCc2nc(-c3ccc(C)cc3)no2)c1 | 70% |
| CCOC(=O)c1ccccc1NC(=O)COc1cc(=O)n(CC)c2ccccc12 | 53% |
| CCCCOC(=O)/C(C#N)=C/c1ccc(-c2cccc(C(F)(F)F)c2)o1 | 46% (active) |
| COc1cccc(CNC(=O)CN2C(=O)N(c3cccc(Cl)c3)S(=O)(=O)c3ccccc32)c1OC | 72% |
| COc1ccc(OC)c(/C=C(/C#N)c2nc(-c3ccc(-c4ccccc4)cc3)cs2)c1 | 52% |
| O=C(Nc1cc(-c2nc3ccccc3o2)ccc1Cl)c1cc([N+](=O)[O-])ccc1N1CCOCC1 | 57% |
| COc1ccc(C2C=C(c3ccccc3)Nc3nc(NC(=O)c4ccc(C)cc4)nn32)cc1 (configuration not stated) | 44% (active) |
| Cc1ccc(NC(=O)Cn2c(=O)n(Cc3nc(-c4ccccc4)no3)c(=O)c3cc4c(cc32)OCO4)cc1C | 77% |
| COc1ccc(NC(=O)CN(C)S(=O)(=O)c2cnc[nH]2)cc1Cl | 98% |
| CCC(C)(C)NC(=O)C(NS(=O)(=O)c1cccs1)c1ccccc1 (configuration not stated) | 84% |
| COc1cccc2cc(-c3nc(-c4ccc(C)cc4)c(C)s3)c(=O)oc12 | 46% (active) |
| O=C(COc1ccc(F)cc1)Nc1nnc(S(=O)(=O)N2CCc3ccccc32)s1 | 17% (active) |
| O=C(Cn1cc(SCc2ccc(C(F)(F)F)cc2)c2ccccc21)N1CCCC1 | 55% |
| CCc1ccccc1NC(=O)c1ccc2nc(C(C)C)oc2c1 | 73% |
| CC(=O)c1ccc(S(=O)(=O)Nc2ccc(-c3cn4c(C)csc4n3)cc2)cc1 | -5% (active) |

| SMILES | survival |
| --- | --- |
| Cc1ccc(O)c(NC(=O)c2cc(-c3ccc4c(c3)OCO4)on2)c1 | 71% |
| Cc1cccc(N2CCN(C(=O)c3ccc4nc(N5CCC(C)CC5)sc4c3)CC2)c1C | 1% (active) |
| CCOc1ccc(N(Cc2ccccc2)C(=O)c2nc(S(C)(=O)=O)ncc2Cl)cc1 | 24% (active) |
| Cc1c(Cl)cccc1Nc1nc2ccc(C(=O)c3ccccc3)cc2n2cnnc12 | 77% |
| COc1ccc(C(=O)/C=C/c2cn(CC(O)CN(CC(C)C)CC(C)C)c3ccccc23)cc1OC (configuration not stated) | 91% |
| CNC(=O)CN1C(=O)COc2ccc(S(=O)(=O)N3CCCCCC3)cc21 | 91% |
| CCCOc1cccc(C(=O)Nc2cc(-c3nc4ccccc4[nH]3)ccc2C)c1 | 56% (active) |
| CCOC(=O)c1ccc(N2C(=O)c3n[nH]c(-c4ccco4)c3C2c2ccc(OCC)cc2)cc1 (configuration not stated) | 91% |
| CCn1c(=O)c2cc(C(=O)Nc3cccc(C(F)(F)F)c3)sc2c2ccccc21 | 84% |
| Cc1cc(Br)cc2c1N(Cc1ccccc1OC(C)C)C(=O)C2=O | 22% (active) |
| Cc1ccc(C)c(CNC(=O)c2sc3ncnc(N(C)C4CCCCC4)c3c2C)c1 | 115% |
| COC(=O)c1ccc(Cn2c(SCc3cccc(C)c3)nc3ccncc32)cc1 | 83% |
| CN1CCN(c2ncc3c(n2)CCN(Cc2cc(Br)cs2)C3)CC1 | 109% |
| Cc1ccc(S(=O)(=O)N2CCCc3cc(NC(=O)c4c(F)cccc4F)ccc32)cc1 | 73% |
| O=c1ccn2c(n1)OC1C(O)C(CO)OC12 (configuration not stated) | 83% |
| COc1cccc(-n2c(SCC(=O)N3CCCCC3)nc3c([nH]c4ccccc43)c2=O)c1 | 20% (active) |
| COC(=O)c1cnc(N2CCN(c3ccccc3F)CC2)c2ccccc12 | 86% |
| COc1ccccc1CCNC(=O)Cc1c(C)c2cc3c(C)coc3cc2oc1=O | 68% |
| COc1ccccc1N1CCN(c2nc3ccc(C)cc3nc2-n2nc(C)cc2C)CC1 | -5% (active) |
| COc1ccc(NC(=O)c2cc3c(=O)n(Cc4cccnc4)ccc3nc2C)c(OC)c1 | 83% |
| CCc1ccc(S(=O)(=O)NCc2ccc3c(c2)CCN3C(=O)c2ccc(C)cc2)cc1 | 71% |
